Experimental data: PubChem BioAssay AID1159580 (chemical genetic matrix, 2015)
Out of some 5,500 compounds screened, about 2,000 (36%) were called active. Inconclusive results (about 18%) are left out. Cut-off read from the data, not from the text of the source: active = normalized growth mostly below about 0.91 (no sharp cut-off); inconclusive = no clear call, values can overlap the other calls; inactive = mostly above about 0.92. The list shows a part of the results.

Assay: chemical genetic growth profiling, strain panel (AID 1159580);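 note: tested at 20 µM; growth read once vehicle control cultures reached saturation at 30 °C; 1 = growth at the plate median or of vehicle wells; lower values mean less growth of the strain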
Conditions: growth OD

Measured: normalized growth

Clc1ccc(OCCOc2ccc(Cl)cc2)cc1
inactive: S. cerevisiae deletion strains, locus YAL013W, strain DEP1, hits give low values 1.01 | S. cerevisiae deletion strains, locus YBR229C, strain ROT2, hits give low values 0.99 | S. cerevisiae deletion strains, locus YDL101C, strain DUN1, hits give low values 1.04 | S. cerevisiae deletion strains, locus YDL134C, strain PPH21, hits give low values 0.996 | S. cerevisiae deletion strains, locus YDR150W, strain NUM1, hits give low values 1.01 | S. cerevisiae deletion strains, locus YEL061C, strain CIN8, hits give low values 0.99 | S. cerevisiae deletion strains, locus YGR078C, strain PAC10, hits give low values 1.02 | S. cerevisiae deletion strains, locus YHR030C, strain SLT2, hits give low values 0.978 | S. cerevisiae deletion strains, locus YHR087W, strain rtc3, hits give low values 0.965 | S. cerevisiae deletion strains, locus YJL187C, strain SWE1, hits give low values 1.02 | S. cerevisiae deletion strains, locus YJR043C, strain POL32, hits give low values 1.04 | S. cerevisiae deletion strains, locus YJR075W, strain HOC1, hits give low values 0.998 | S. cerevisiae deletion strains, locus YLR039C, strain RIC1, hits give low values 1.01 | S. cerevisiae deletion strains, locus YLR058C, strain SHM2 (second series), hits give low values 1.01 | S. cerevisiae deletion strains, locus YLR085C, strain ARP6, hits give low values 1.01 | S. cerevisiae deletion strains, locus YLR262C, strain YPT6, hits give low values 0.95 | S. cerevisiae deletion strains, locus YML094W, strain GIM5, hits give low values 0.971 | S. cerevisiae deletion strains, locus YMR219W, strain ESC1, hits give low values 1.02 | S. cerevisiae deletion strains, locus YMR263W, strain SAP30, hits give low values 1.01 | S. cerevisiae deletion strains, locus YNL128W, strain TEP1, hits give low values 1.01 | S. cerevisiae deletion strains, locus YNL153C, strain GIM3, hits give low values 1 | S. cerevisiae deletion strains, locus YNL298W, strain CLA4 (second series), hits give low values 0.989 | S. cerevisiae deletion strains, locus YNL322C, strain KRE1, hits give low values 0.998 | S. cerevisiae deletion strains, locus YNR030W, strain Alg12, hits give low values 0.983 | S. cerevisiae deletion strains, locus YOL006C, strain TOP1, hits give low values 0.937 | S. cerevisiae deletion strains, locus YPL055C, strain LGE1, hits give low values 0.975 | S. cerevisiae deletion strains, locus YPL241C, strain CIN2, hits give low values 0.986 | S. cerevisiae deletion strains, locus YPR135W, strain CTF4, hits give low values 1.07 | S. cerevisiae strains, strain wild type, hits give low values 1.01
